Assay results from PubChem BioAssay AID1159580 (chemical genetic matrix, 2015).
Where “and” joins values, the source holds several entries; their conditions need not be identical. Identical values can stand only once. The whole screen tested about 5,500 compounds, of which about 2,000 (36%) were called active. Not shown: some 18% with an inconclusive outcome. Cut-off read from the data, not from the text of the source: active = normalized growth mostly below about 0.91 (no sharp cut-off); inconclusive = no clear call, values can overlap the other calls; inactive = mostly above about 0.92. The list shows a part of the results.

Test: chemical genetic growth profiling, strain panel (AID 1159580);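 note: tested at 20 µM; growth read once vehicle control cultures reached saturation at 30 °C; 1 = growth at the plate median or of vehicle wells; lower values mean less growth of the strain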
Conditions: S. cerevisiae deletion strains, growth OD

Measured: normalized growth

CCCCCC1C(=O)CCC1CC(=O)OC (stereo not given)
active: locus YER110C, active compounds read low 0.898
inactive: locus YAL013W, strain DEP1, active compounds read low 0.988 | locus YAL021C, strain ccr4, active compounds read low 1.04 | locus YAL026C, strain drs2, active compounds read low 0.988 | locus YAL030W, strain snc1, active compounds read low 0.981 | locus YBL061C, strain skt5, active compounds read low 0.984 | locus YBR009C, strain hhf1, active compounds read low 0.972 | locus YBR021W, strain FUR4, active compounds read low 0.921 | locus YBR023C, strain chs3, active compounds read low 0.977 | locus YBR171W, strain sec66, active compounds read low 0.96 | locus YBR229C, strain ROT2, active compounds read low 0.991 | locus YBR231C, strain swc5, active compounds read low 0.978 | locus YBR279W, strain paf1, active compounds read low 0.986 | locus YCL011C, strain gbp2, active compounds read low 0.988 | locus YCL016C, strain dcc1, active compounds read low 0.979 | locus YCL029C, strain bik1, active compounds read low 0.958 | locus YCL061C, strain MRC1, active compounds read low 0.984 | locus YCL069W, strain vba3, active compounds read low 0.986 | locus YCR088W, strain abp1, active compounds read low 0.973 | locus YDL005C, strain med2, active compounds read low 0.97 | locus YDL035C, strain GPR1, active compounds read low 0.974 | locus YDL040C, strain nat1, active compounds read low 0.981 | locus YDL074C, strain BRE1, active compounds read low 0.992 | locus YDL101C, strain DUN1, active compounds read low 1.01 | locus YDL134C, strain PPH21, active compounds read low 1.01 | locus YDL185W, strain tfp1, active compounds read low 0.931 | locus YDL192W, strain arf1, active compounds read low 0.97 | locus YDR001C, strain nth1, active compounds read low 0.984 | locus YDR069C, strain doa4, active compounds read low 0.999 | locus YDR101C, strain arx1, active compounds read low 0.96 | locus YDR137W, strain rgp1, active compounds read low 0.996 | locus YDR150W, strain NUM1, active compounds read low 0.975 | locus YDR159W, strain sac3, active compounds read low 0.969 | locus YDR162C, strain NBP2, active compounds read low 1.03 | locus YDR195W, strain ref2 0.991 | locus YDR297W, strain sur2, active compounds read low 0.978 | locus YDR318W, strain mcm21, active compounds read low 0.961 | locus YDR334W, strain swr1, active compounds read low 0.986 | locus YDR335W, strain msn5, active compounds read low 1.01 | locus YDR388W, active compounds read low 0.954 | locus YDR392W, strain spt3, active compounds read low 0.975 | locus YDR502C, strain sam2, active compounds read low 0.996 | locus YEL003W, strain gim4, active compounds read low 0.987 | locus YEL037C, strain rad23, active compounds read low 0.984 | locus YEL061C, strain CIN8 (second series), active compounds read low 0.989 | locus YEL061C, strain CIN8, active compounds read low 0.991 | locus YER015W, strain faa2, active compounds read low 0.98 | locus YER016W, strain bim1, active compounds read low 0.986 | locus YER111C, strain swi4, active compounds read low 0.982 | locus YER155C, strain BEM2 (second series), active compounds read low 0.95 | locus YER155C, strain BEM2, active compounds read low 0.952 | locus YER167W, strain BCK2, active compounds read low 0.97 | locus YFR010W, strain ubp6, active compounds read low 0.987 | locus YGL078C, strain dbp3, active compounds read low 0.966 | locus YGL086W, strain mad1, active compounds read low 1.01 | locus YGL167C, strain pmr1, active compounds read low 0.96 | locus YGL173C, strain kem1, active compounds read low 0.967 | locus YGL227W, strain vid30, active compounds read low 0.963 | locus YGL240W, strain doc1, active compounds read low 0.994 | locus YGL248W, strain PDE1, active compounds read low 1.04 | locus YGL253W, strain hxk2, active compounds read low 0.981 | locus YGR078C, strain PAC10, active compounds read low 1.04 | locus YGR135W, strain pre9, active compounds read low 0.963 | locus YGR229C, strain SMI1, active compounds read low 1.02 | locus YGR252W, strain gcn5, active compounds read low 1.1 | locus YHR013C, strain ard1, active compounds read low 1 | locus YHR027C, strain rpn1, active compounds read low 0.992 | locus YHR030C, strain SLT2, active compounds read low 0.979 and 0.975 | locus YHR079C, strain IRE1 (second series), active compounds read low 0.957 | locus YHR079C, strain IRE1, active compounds read low 0.975 | locus YHR094C, strain hxt1, active compounds read low 0.986 | locus YHR129C, strain ARP1, active compounds read low 0.993 | locus YHR142W, strain chs7, active compounds read low 0.987 | locus YHR200W, strain rpn10, active compounds read low 0.981 | locus YIL066C, strain RNR3, active compounds read low 1 | locus YIL073C, strain SPO22, active compounds read low 0.952 | locus YIL125W, strain kgd1, active compounds read low 0.961 | locus YIR030C, strain dcg1, active compounds read low 0.948 | locus YJL092W, strain hpr5, active compounds read low 0.975 | locus YJL095W, strain BCK1 (second series), active compounds read low 0.983 | locus YJL095W, strain BCK1, active compounds read low 1.06 and 0.982 | locus YJL115W, strain asf1, active compounds read low 0.966 | locus YJL129C, strain trk1, active compounds read low 1 | locus YJL134W, strain LCB3, active compounds read low 0.967 | locus YJL154C, strain vps35, active compounds read low 0.976 | locus YJL164C, strain tpk1, active compounds read low 0.992 | locus YJL166W, strain qcr8, active compounds read low 0.978 | locus YJL168C, strain set2, active compounds read low 0.951 | locus YJL187C, strain SWE1 (second series), active compounds read low 1.03 | locus YJL187C, strain SWE1, active compounds read low 0.977
